# Data published in PMC4336329 (PLoS ONE, 2015).
# The campaign covered roughly 310,000 compounds. About 14,000 (4.5%) showed an effect of 50% or more. The effect is printed as a negative number. This excerpt belongs to a sample that is enriched for strong results.
# Target: human ether-à-go-go-related gene (hERG) potassium channel (human, UniProt Q12809)
# Assay: primary screen, population patch clamp on CHO cells stably expressing hERG; higher = less effect of the substance
# 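Note: peak tail current of the secondary pulse compared with the same well before compound.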
# Sequence of human ether-à-go-go-related gene (hERG) potassium channel (Q12809 whole entry, looked up): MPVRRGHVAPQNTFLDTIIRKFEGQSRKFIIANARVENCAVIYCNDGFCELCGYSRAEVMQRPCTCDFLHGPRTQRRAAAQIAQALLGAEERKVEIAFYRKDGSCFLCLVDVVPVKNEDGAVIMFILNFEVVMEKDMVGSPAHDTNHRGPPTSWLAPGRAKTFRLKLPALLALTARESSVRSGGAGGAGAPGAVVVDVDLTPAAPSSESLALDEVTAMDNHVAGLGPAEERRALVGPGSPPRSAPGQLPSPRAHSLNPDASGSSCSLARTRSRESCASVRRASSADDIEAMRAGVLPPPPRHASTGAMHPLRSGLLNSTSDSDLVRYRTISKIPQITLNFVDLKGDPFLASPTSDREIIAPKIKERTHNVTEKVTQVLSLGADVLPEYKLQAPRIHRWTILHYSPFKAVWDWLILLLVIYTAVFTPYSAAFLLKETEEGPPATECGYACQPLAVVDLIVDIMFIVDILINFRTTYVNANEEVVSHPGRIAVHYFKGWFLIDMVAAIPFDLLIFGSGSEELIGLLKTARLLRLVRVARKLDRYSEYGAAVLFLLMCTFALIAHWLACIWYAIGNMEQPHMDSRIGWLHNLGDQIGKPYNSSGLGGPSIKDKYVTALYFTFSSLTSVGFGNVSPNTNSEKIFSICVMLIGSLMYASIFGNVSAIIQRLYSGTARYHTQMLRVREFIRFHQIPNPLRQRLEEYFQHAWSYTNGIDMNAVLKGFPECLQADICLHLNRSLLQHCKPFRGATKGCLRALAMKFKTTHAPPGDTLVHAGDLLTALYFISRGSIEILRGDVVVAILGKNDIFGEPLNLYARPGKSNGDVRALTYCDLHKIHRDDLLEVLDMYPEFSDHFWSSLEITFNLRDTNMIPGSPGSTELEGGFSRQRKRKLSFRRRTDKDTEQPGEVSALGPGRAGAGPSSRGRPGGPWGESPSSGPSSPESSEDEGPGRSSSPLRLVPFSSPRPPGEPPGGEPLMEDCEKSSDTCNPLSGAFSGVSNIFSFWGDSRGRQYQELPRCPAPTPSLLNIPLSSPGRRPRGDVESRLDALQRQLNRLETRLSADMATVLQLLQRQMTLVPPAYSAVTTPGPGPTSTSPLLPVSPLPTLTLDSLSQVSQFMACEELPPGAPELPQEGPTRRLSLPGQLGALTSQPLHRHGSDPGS
row,Structure (SMILES),"hERG current change (%, negative = inhibition) at 10uM [%]"
1,CCCN(CCC)CC(O)Cn1cc(/C=C/C(=O)c2cccs2)c2ccccc21 (centres unmarked),-30.7
2,O=C(C1=C[C@H](C2CCCCC2)C[C@H](OCc2ccc(CO)cc2)O1)N1CCN(Cc2ccccc2)CC1,-67.6
3,O=CN1CCN(S(=O)(=O)c2ccc(Cl)c(C(=O)O)c2)CC1,-2.45
4,CCOc1ccccc1NC(=O)CSc1nnc2ccc(-c3ccccn3)nn12,2.41
5,COc1ccc(-c2cc(C)no2)cc1S(=O)(=O)NCCCN(C)Cc1ccccc1,-29.9
6,CCOC(=O)C1(Cc2cccc(OC)c2)CCN(Cc2cccc3cnccc23)CC1,-39.3
7,CSc1ccc(S(=O)(=O)NCc2ccccc2)cc1,13.1
8,O=C(CN(Cc1ccco1)C(=O)Cn1nnc(-c2cccs2)n1)NCc1ccccc1,-51.7
9,COc1ccc(C(=O)C[n+]2ccccc2C)cc1.[Br-],13.3
10,Cc1nn(-c2ccccc2)c(N2CCCC2)c1/C=N/NC(=O)c1cc2ccccc2cc1O,-55.5
11,CCN(C(=O)COC(=O)CCS(=O)(=O)c1ccc(C)cc1)C1CCS(=O)(=O)C1 (centres unmarked),12.9
12,Br.CC1(C)OC(c2ccccc2)=C/C(=C/C=Nc2ccccc2)O1,-12.9
13,CCN1CCc2nc3ccccc3c(C(=O)Nc3ccc(NC(C)=O)cc3)c2C1,10.2
14,COc1ccccc1OCCOCCOc1c(C)cc(C)cc1Br,8.26
15,COc1ccc2c(c1)sc(N)[n+]2Cc1cc(C)cc2cccnc12.[Br-],-74
16,Cc1occc1C(=O)Nc1ccc2c(c1)OCO2,-7.71
17,CN1CCN(CCCN(Cc2ccco2)C(=S)Nc2ccc(Cl)cc2)CC1,-69.6
18,Cc1cc(C)nc(SC(C)CNS(=O)(=O)c2ccccc2)n1 (centres unmarked),0.485
19,CCCc1nc(SCC(=O)Nc2nnc(SCC)s2)c2c(=O)n(C)c(=O)n(C)c2n1,3.68
20,CCOC(=O)C1CCCN(Cc2ccc3c(c2)OCO3)C1 (centres unmarked),-9.12
21,COCC(C)n1c(SCc2ccc(C(=O)OC)o2)nc2ccccc2c1=O (centres unmarked),-8.61
22,CCOc1ccc(N(CC)C(=O)Cc2c(C(=O)O)n(C)c3ccccc23)cc1,16.8
23,O=C(C1=C[C@@H](c2ccc(C(F)(F)F)cc2)C[C@@H](OCCCCO)O1)N1CCN(Cc2ccc3c(c2)OCO3)CC1,-68.8

row,Structure (SMILES),"hERG current change (%, negative = inhibition) at 10uM [%]"
1,O=C(O)COc1cccc2nsnc12,4.42
2,CCOc1ccccc1N1CCN(Cc2cccc(OC)c2O)CC1,-25.8
3,O=C(CSc1nnc(-c2ccncc2)s1)Nc1ccccc1,3.19
4,c1ccc(-c2ccc(-c3[nH]ncc3CN3CCC(N4CCSCC4)CC3)cc2)cc1,-80.7
5,CN(C)c1ccc(/C=C(\NC(=O)c2ccccc2)C(=O)NCc2cccnc2)cc1,-18.9
6,CCCCN(C(=O)c1cccc(S(=O)(=O)N2CCCC2)c1)c1c(N)n(CCC)c(=O)[nH]c1=O,4.89
7,CCOC(=O)C1CCCN(C(=O)c2sc3nc(-c4ccccc4)cn3c2C)C1 (centres unmarked),-59.8
8,CCOc1ccc(C(=O)NNC(=O)CCNC(=O)c2ccco2)cc1OC,12.9
9,CC1CC(C)CN(C(=O)Cn2c(=O)oc3cc(S(=O)(=O)N4CCCC4)ccc32)C1 (centres unmarked),-3.39
10,COc1ccc(S(=O)(=O)NCc2cccnc2)cc1OC,17.1
11,CCOC(=O)CC1C(=O)NCCN1C(=O)c1ccc(C)cc1 (centres unmarked),14.9
12,O=C(Nc1ccc(N2CCOCC2)c2nonc12)C1CCCC1,3.34
13,O=C(Nc1ccc2c(c1)OCO2)c1cc(-c2ccncc2)nc2ccccc12,-3.22
14,CCCNC(=O)C1(CC2CC(c3ccccc3)=NO2)CCNCC1 (centres unmarked),23.5
15,CC1CC1C(=O)OCC(=O)NC(=O)c1ccccc1 (centres unmarked),6.93
16,COc1cc(/C=C2/SC(=S)N(CCC(=O)Nc3ccccc3)C2=O)cc(OC)c1OC,13.8
17,CCCCOC(=O)Cn1c(=O)n(CC(=O)OCCCC)c2cc(C)ccc21,-69.4
18,CSc1nc(Cc2ccccc2)nc2ccccc12,22.9
19,Cc1ccc2c(c1)cc(CN(Cc1ccc3c(c1)OCO3)C(=O)c1ccccc1)c1nnnn12,-11.5
20,O=C(CCN1C(=O)COc2ccccc21)NCCCN1CCN(c2ccccc2F)CC1,-42.7
21,N#C/C(=C\c1ccc(F)cc1F)S(=O)(=O)c1ccccn1,6.77
22,Cc1cc(C)c(C(=O)CSc2n[nH]c(=O)n2C2CC2)cc1C,-9.54
23,COc1cccc(CN2CCCC(C(=O)c3ccc4c(c3)OCO4)C2)c1OC (centres unmarked),-63.3

row,Structure (SMILES),"hERG current change (%, negative = inhibition) at 10uM [%]"
1,CCc1ccc(OCC(=O)NNC(=O)C2CCN(c3ncnc4sc(C)c(C)c34)CC2)cc1,-45.3
2,Cc1ccc2nc(C)c3c(c2c1)N(c1ccccc1)CC3,-74.6
3,NC(=O)C1CCN(C(=O)c2cc3c(s2)CCCCC3)CC1,-6.51
4,CC1(C)CC(=O)C2=C(C1)N(CCN1CCOCC1)C1=C(C(=O)CC(C)(C)C1)C2c1ccc(Cl)cc1,-34.1
5,O=C(CSc1nnc(-c2ccncc2)n1Cc1ccco1)Nc1ccccc1Cl,-36.3
6,COc1ccc(-c2noc(C(=O)NCc3ccccc3Cl)n2)cc1OC,0.607
7,CC(C)(C)c1nc(CN2CCCCC2)cc(CN2CCCCC2)c1O,-24.2
8,CNCCCc1[nH]nc(N)c1C#N,4.22
9,Cc1ccc(C(=O)N2CCOCC2)cc1Cl,2.91
10,COc1ccc(-c2ccc(/C=N/N3C(=O)C4C5C=CC(C6CC56)C4C3=O)o2)c([N+](=O)[O-])c1 (centres unmarked),-58.9
11,COc1ccc(OC)c(CNn2c(-c3cccc(C)c3)nc3ccccc3c2=O)c1,6.92
12,O=C(C1CCCN(S(=O)(=O)c2ccc(F)cc2)C1)N1CCCC1 (centres unmarked),5.78
13,COc1ccc(C2/C=C\CN(S(=O)(=O)/C=C/c3ccccc3)[C@H](Cc3ccccc3)C(=O)N2Cc2ccc(F)cc2)cc1 (some centres unmarked),8.05
14,CC(Cc1ccccc1)[n+]1cc(/N=C(\[O-])Nc2ccccc2)on1 (centres unmarked),-17.4
15,Cc1c(CN(C)C)c2c(n1Cc1ccccc1)C(=O)c1ccccc1-2.Cl,-75.6
16,CC1(C)CC(=O)c2cnc(NCC3CCCO3)nc2C1 (centres unmarked),7.24
17,CC(C)Cn1c(CN2C(=O)c3ccccc3C2=O)nc2ccccc2c1=O,16.7
18,COc1ccc(Br)cc1/C=C(\C(=O)O)c1ccc(S(=O)(=O)N2CCCCC2)s1,0.483
19,O=C(CCc1ccccc1)N1CCCC1,8.96
20,CC(=O)Nc1cccc(-c2nc3ccccc3[nH]2)c1,1.87
21,Cn1cc(CN2CCC(n3nccc3NC(=O)CCc3ccccc3)CC2)cn1,16
22,Cc1cc2nc(C3CCN(Cc4nnnn4Cc4ccccc4)CC3)[nH]c2cc1C,-52.3
